Reference: PubChem BioAssay AID1159580 (chemical genetic matrix, 2015)
In all, about 5,500 compounds went through this assay and about 2,000 (36%) were called active. Roughly 18% stayed inconclusive and do not appear here. Cut-off read from the data, not from the text of the source: active = normalized growth mostly below about 0.91 (no sharp cut-off); inconclusive = no clear call, values can overlap the other calls; inactive = mostly above about 0.92. The list shows a part of the results.

Assay: chemical genetic growth profiling, strain panel (AID 1159580);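 note: tested at 20 µM; growth read once vehicle control cultures reached saturation at 30 °C; 1 = growth at the plate median or of vehicle wells; lower values mean less growth of the strain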
Conditions: S. cerevisiae deletion strains, growth OD

Measured: normalized growth

COc1ccc(OC)c(-c2ccn[nH]2)c1OCc1ccccc1
inactive: locus YAR019C, strain CDC15, stronger effect = lower value 0.995 | locus YBL105C, strain PKC1, stronger effect = lower value 0.998 | locus YBR135W, strain CKS1, stronger effect = lower value 0.994 | locus YBR136W, strain MEC1, stronger effect = lower value 0.987 | locus YBR160W, strain CDC28, stronger effect = lower value 0.994 | locus YDL017W, strain CDC7, stronger effect = lower value 0.997 | locus YDL028C, strain MPS1, stronger effect = lower value 0.974 | locus YDL101C, strain DUN1, stronger effect = lower value 0.979 | locus YDL108W, strain KIN28, stronger effect = lower value 0.987 | locus YDL132W, strain cdc53, stronger effect = lower value 0.987 | locus YDL214C, strain PRR2, stronger effect = lower value 0.893 | locus YDR052C, strain DBF4, stronger effect = lower value 0.989 | locus YDR054C, strain cdc34, stronger effect = lower value 0.985 | locus YDR226W, strain ADK1, stronger effect = lower value 0.998 | locus YDR477W, strain SNF1, stronger effect = lower value 0.905 | locus YER123W, strain YCK3, stronger effect = lower value 0.762 | locus YER133W, strain GLC7, stronger effect = lower value 0.886 | locus YFL009W, strain cdc4, stronger effect = lower value 0.998 | locus YFL029C, strain CAK1, stronger effect = lower value 0.995 | locus YFR003C, strain YPI1, stronger effect = lower value 0.993 | locus YFR019W, strain FAB1, stronger effect = lower value 0.832 | locus YFR028C, strain CDC14, stronger effect = lower value 0.993 | locus YGR040W, strain KSS1, stronger effect = lower value 0.874 | locus YGR052W, strain FMP48, stronger effect = lower value 0.948 | locus YGR092W, strain DBF2, stronger effect = lower value 0.864 | locus YHR030C, strain SLT2, stronger effect = lower value 0.986 | locus YHR079C, strain IRE1, stronger effect = lower value 0.999 | locus YHR082C, strain KSP1, stronger effect = lower value 0.974 | locus YHR205W, strain SCH9, stronger effect = lower value 0.97 | locus YIL147C, strain SLN1, stronger effect = lower value 0.97 | locus YJL095W, strain BCK1, stronger effect = lower value 0.953 | locus YJL128C, strain PBS2, stronger effect = lower value 0.981 | locus YJL157C, strain FAR1, stronger effect = lower value 0.887 | locus YJR016C, strain ILV3, stronger effect = lower value 1 | locus YJR066W, strain TOR1 (second series), stronger effect = lower value 0.808 | locus YJR066W, strain TOR1, stronger effect = lower value 0.96 | locus YKL048C, strain ELM1, stronger effect = lower value 0.948 | locus YKL067W, strain YNK1, stronger effect = lower value 0.907 | locus YKL101W, strain HSL1, stronger effect = lower value 0.926 | locus YKL193C, strain SDS22, stronger effect = lower value 0.989 | locus YKL203C, strain TOR2, stronger effect = lower value 0.953 | locus YLR113W, strain HOG1, stronger effect = lower value 1.01 | locus YLR133W, strain CKI1, stronger effect = lower value 0.924 | locus YLR403W, strain SFP1, stronger effect = lower value 0.883 | locus YML070W, strain DAK1, stronger effect = lower value 0.877 | locus YMR001C, strain CDC5, stronger effect = lower value 0.993 | locus YMR205C, strain PFK2 (second series), stronger effect = lower value 0.908 | locus YMR277W, strain FCP1, stronger effect = lower value 0.993 | locus YNL006W, strain LST8, stronger effect = lower value 0.985 | locus YNL020C, strain ARK1, stronger effect = lower value 0.903 | locus YNL161W, strain CBK1, stronger effect = lower value 0.995 | locus YNL183C, strain NPR1, stronger effect = lower value 0.969 | locus YNL207W, strain RIO2, stronger effect = lower value 0.997 | locus YNL222W, strain SSU72, stronger effect = lower value 1 | locus YNL307C, strain MCK1 (second series), stronger effect = lower value 0.922 | locus YOL078W, strain AVO1, stronger effect = lower value 0.994 | locus YOL136C, strain PFK27, stronger effect = lower value 0.908 | locus YOR061W, strain CKA2, stronger effect = lower value 0.871 | locus YOR119C, strain RIO1, stronger effect = lower value 0.936 | locus YOR231W, strain MKK1, stronger effect = lower value 0.992 | locus YOR329C, strain SCD5, stronger effect = lower value 0.999 | locus YPL031C, strain PHO85, stronger effect = lower value 0.87 | locus YPL153C, strain RAD53, stronger effect = lower value 0.869 | locus YPL204W, strain HRR25, stronger effect = lower value 0.892 | locus YPL209C, strain IPL1, stronger effect = lower value 0.994 | locus YPL256C, strain CLN2, stronger effect = lower value 1.02 | locus YPR025C, strain CCL1, stronger effect = lower value 0.994 | locus YPR106W, strain ISR1, stronger effect = lower value 1 | locus YPR111W, strain DBF20, stronger effect = lower value 0.999 | strain NNK1, stronger effect = lower value 0.994 | strain TSCII, stronger effect = lower value 0.992
